Assay [1] deals with zebrafish Estrogen Receptor (ER1), esr1 (gene 259252) (UniProt P57717). Nature of the assay: ATG_zfER1_XSP2: Attagene TRANS-FACTORIAL Multi-Species (XSP2) HepG2 Assay for zebrafish Estrogen Receptor (ER1) (AID 2283816). In a few lines: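 HepG2 cells transiently transfected with a GAL4-UAS reporter and a chimeric zebrafish ER1-Gal4 construct, dosed 24 h. Reporter mRNA quantified by RT-PCR, labelling, HpaI digestion and capillary electrophoresis, relative to DMSO.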

For assay [2], the target named is chicken Estrogen Receptor (ERa), ESR1 (gene 396099) (UniProt P06212). The assay is described as follows: ATG_chERa_XSP2: Attagene TRANS-FACTORIAL Multi-Species (XSP2) HepG2 Assay for chicken Estrogen Receptor (ERa) (AID 2283817).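 Note: actives raise reporter signal above DMSO so AC50 reflects ER activation.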 The method in brief:
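HepG2 cells transiently transfected with multiplexed GAL4-UAS reporter units expressing chimeric chicken ERa-Gal4; 24 h compound exposure. Reporter mRNA measured by RT-PCR with 6-FAM labelling, HpaI digestion and capillary electrophoresis; gain-of-signal fitted versus DMSO.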

Assay [3] concerns zebrafish Estrogen Receptor (ER2a), gene 317734. The assay is described as follows: ATG_zfER2a_XSP2: Attagene TRANS-FACTORIAL Multi-Species (XSP2) HepG2 Assay for zebrafish Estrogen Receptor (ER2a) (AID 2283818).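 Note: hits raise reporter mRNA so AC50 reflects activation of zebrafish ER2a.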 In a few lines: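 HepG2 cells transiently transfected with GAL4-UAS reporter units and chimeric zebrafish ER2a-Gal4, exposed 24 h; medium contains 3 nM 6-alpha-fluorotestosterone and 1.5 nM norgestrel. Reporter mRNA quantified by RT-PCR, HpaI digestion, capillary electrophoresis; gain versus DMSO.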

In assay [4] the test system is frog Estrogen Receptor (ER), gene 398734. The assay is described as follows: ATG_frER1_XSP2: Attagene TRANS-FACTORIAL Multi-Species (XSP2) HepG2 Assay for frog Estrogen Receptor (ER) (AID 2283821).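 Note: hits raise reporter mRNA above DMSO baseline so potency means agonist or activator.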 In a few lines: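 HepG2, transient MRTU transfection, chimeric NR-GAL4/UAS reporters; 24 h compound exposure, 24-well. Readout: reporter mRNA via RT-PCR + capillary electrophoresis, fluorescence. Positive fit vs DMSO baseline.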

Assay [5] relates to zebrafish Estrogen Receptor (ER2b), gene 317733. The assay is described as follows: ATG_zfER2b_XSP2: Attagene TRANS-FACTORIAL Multi-Species (XSP2) HepG2 Assay for zebrafish Estrogen Receptor (ER2b) (AID 2283823).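 Note: fitted upward as reporter gain over DMSO so potency reflects activation.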 The method in brief: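 HepG2 human liver cells transiently transfected with multiplexed GAL4-UAS reporter units expressing chimeric NR-Gal4 proteins; compounds dosed for 24 h. Reporter mRNA quantified by RT-PCR, 6-FAM labelling and capillary electrophoresis; gain-of-signal fitted against DMSO baseline.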

The target of assay [6] is Estrogen receptor (Homo sapiens) (UniProt P03372). Nature of the assay: ATG_hERa_XSP2: Attagene TRANS-FACTORIAL Multi-Species (XSP2) HepG2 Assay for human Estrogen Receptor (ERa) (AID 2283827). In a few lines:
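HepG2 cells transiently transfected with multiplexed GAL4-UAS reporters driven by chimeric receptor-Gal4 proteins, dosed 24 h with 3 nM 6-alpha-fluorotestosterone and 1.5 nM norgestrel present. Reporter mRNA by RT-PCR and capillary electrophoresis; gain-of-signal fit versus DMSO.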

In assay [7] the test system is frog Estrogen Receptor (ER2), gene 100174814. Nature of the assay: ATG_frER2_XSP2: Attagene TRANS-FACTORIAL Multi-Species (XSP2) HepG2 Assay for frog Estrogen Receptor (ER2) (AID 2283828). In a few lines: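 Human liver HepG2, transient MRTU transfection (TRANS format, exogenous NR–Gal4). 24 h cpd exposure. Total RNA → RT → PCR → FAM label → HpaI cut → CE. Positive direction vs DMSO.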

In assay [8] the target is Peroxisome proliferator-activated receptor gamma (Homo sapiens) (UniProt P37231). The assay is described as follows: ATG_hPPARg_XSP2: Attagene TRANS-FACTORIAL Multi-Species (XSP2) HepG2 Assay for human Peroxisome Proliferator-activated Receptor gamma (PPARg) (AID 2283829).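 Note: actives raise reporter mRNA above DMSO so AC50 reflects PPARg activation.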 In a few lines:
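Reporter transcripts were measured by RT-PCR, fluorescent labeling, HpaI digestion and capillary electrophoresis, relative to DMSO, 24 h post-dosing. Transiently transfected HepG2 expressed NR-Gal4 chimeras regulating GAL4-UAS reporters; medium contained 3 nM 6-alpha-fluorotestosterone plus 1.5 nM norgestrel.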

The target of assay [9] is mouse Peroxisome Proliferator-activated Receptor gamma (PPARg), Pparg (gene 19016) (UniProt P37238). The assay is described as follows: ATG_mPPARg_XSP2: Attagene TRANS-FACTORIAL Multi-Species (XSP2) HepG2 Assay for mouse Peroxisome Proliferator-activated Receptor gamma (PPARg) (AID 2283830).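 Note: hits are gains in reporter mRNA above DMSO so AC50 marks activation.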 The method in brief:
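HepG2 cells transiently transfected with GAL4-UAS reporter units for chimeric NR-Gal4 proteins including mouse PPARg, exposed 24 h; medium contained 3 nM 6-alpha-fluorotestosterone and 1.5 nM norgestrel. Reporter mRNA quantified by RT-PCR, HpaI digestion and capillary electrophoresis, vs DMSO.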

Assay [10] has as its target Nuclear receptor subfamily 1 group I member 2 (Mus musculus) (UniProt O54915). Nature of the assay: ATG_mPXR_XSP2: Attagene TRANS-FACTORIAL Multi-Species (XSP1) HepG2 Assay for mouse Pregnane X Receptor (PXR) (AID 2283831). In a few lines:
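Reporter transcripts measured after 24 h dosing by RT-PCR with 6-FAM labelling, HpaI digestion and capillary electrophoresis. Transiently transfected HepG2 with NR-Gal4 chimeras; increase over DMSO baseline scored.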

In assay [11] the target is zebrafish Thyroid Hormone Receptor alpha (TRa), thraa (gene 30670) (UniProt Q98867). Nature of the assay: ATG_zfTRa_XSP2: Attagene TRANS-FACTORIAL Multi-Species (XSP1) HepG2 Assay for zebrafish Thyroid Hormone Receptor alpha (TRa) (AID 2283832).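 Note: actives raise zebrafish TRa-Gal4 reporter transcript above DMSO baseline.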 The method in brief: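 HepG2 cells transiently transfected with multiplexed GAL4-UAS reporter units expressing chimeric NR-Gal4 proteins; 24 h after dosing, reporter mRNA measured by RT-PCR, FAM labelling, HpaI digestion and capillary electrophoresis; gain of signal versus DMSO baseline.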
zebrafish Thyroid Hormone Receptor alpha (TRa), thraa (gene 30670), sequence (Q98867 whole entry, looked up, the tested form may be a part): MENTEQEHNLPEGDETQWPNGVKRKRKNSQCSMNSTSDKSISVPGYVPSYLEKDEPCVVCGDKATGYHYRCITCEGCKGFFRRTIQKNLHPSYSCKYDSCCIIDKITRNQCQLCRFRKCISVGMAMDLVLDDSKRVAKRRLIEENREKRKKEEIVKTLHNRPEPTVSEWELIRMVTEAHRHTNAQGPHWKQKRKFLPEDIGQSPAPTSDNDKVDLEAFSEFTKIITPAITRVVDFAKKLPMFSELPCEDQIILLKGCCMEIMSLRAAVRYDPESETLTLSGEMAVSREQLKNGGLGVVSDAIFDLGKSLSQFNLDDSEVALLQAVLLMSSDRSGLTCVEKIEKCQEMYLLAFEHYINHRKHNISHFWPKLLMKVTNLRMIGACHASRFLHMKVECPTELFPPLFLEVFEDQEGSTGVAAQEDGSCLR

Assay [12] relates to zebrafish Peroxisome Proliferator-activated Receptor gamma (PPARg), gene 557037. Nature of the assay: ATG_zfPPARg_XSP2: Attagene TRANS-FACTORIAL Multi-Species (XSP2) HepG2 Assay for zebrafish Peroxisome Proliferator-activated Receptor gamma (PPARg) (AID 2283833).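 Note: actives increase reporter signal over DMSO so AC50 reflects activation.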 In a few lines:
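After 24 h chemical exposure, RNA from transiently transfected HepG2 (chimeric NR-Gal4 TRANS reporters) was reverse-transcribed, PCR-amplified, 6-FAM-labelled, HpaI-cut and sized by capillary electrophoresis. Induction was scored in the positive direction relative to DMSO.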

Assay [13] relates to turtle Thyroid Hormone Receptor, alpha (TRa), gene 101949057. Nature of the assay: ATG_trTRa_XSP2: Attagene TRANS-FACTORIAL Multi-Species (XSP1) HepG2 Assay for turtle Thyroid Hormone Receptor, alpha (TRa) (AID 2283834).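 Note: hits raise reporter mRNA over the DMSO baseline so AC50 marks activators.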 The method in brief: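 Turtle TRa-Gal4 chimera activity in transfected human HepG2 cells: reporter transcripts quantified by RT-PCR, 6-FAM labelling and capillary electrophoresis 24 h post-dosing; positive direction versus DMSO, medium containing 3 nM 6-alpha-fluorotestosterone and 1.5 nM norgestrel.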

Assay [14] in a line: ATG_M_61_XSP2: Attagene TRANS-FACTORIAL Multi-Species (XSP2) HepG2 Assay for M61 Transcription Factor (Internal Marker) (AID 2283835; active = hit-call score of the fitted dose curve at least 0.9, where 1 is the maximum; inactive = score below 0.9;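 note: active means a rise in signal above the DMSO baseline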). The method in brief:
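HepG2 cells transiently transfected with multiple GAL4-UAS reporter units; 3 nM 6-alpha-fluorotestosterone and 1.5 nM norgestrel present to stimulate androgen receptor. After 24 h compound exposure, reporter mRNA measured by RT-PCR and capillary electrophoresis fluorescence, gain-of-signal versus DMSO baseline.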

Assay [15] addresses zebrafish Thyroid Hormone Receptor beta (TRb), thrb (gene 30607) (UniProt Q9PVE4). Nature of the assay: ATG_zfTRb_XSP2: Attagene TRANS-FACTORIAL Multi-Species (XSP1) HepG2 Assay for zebrafish Thyroid Hormone Receptor beta (TRb) (AID 2283836).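 For AC50: potency for induction of reporter signal above DMSO so agonist direction.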 The method in brief: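 HepG2 cells transiently transfected with multiplexed GAL4-UAS reporter units expressing chimeric NR-Gal4 proteins; read 24 h after dosing. Reporter mRNA quantified by RT-PCR, 6-FAM labelling, HpaI digest and capillary electrophoresis; gain of signal fitted relative to DMSO.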

Assay [16] in a line: ATG_M_19_XSP2: Attagene TRANS-FACTORIAL Multi-Species (XSP2) HepG2 Assay for M32 Transcription Factor (Internal Marker) (AID 2283822). The method in brief: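 Internal background marker in a multi-species nuclear receptor TRANS panel: transfected HepG2 cells exposed 24 h, with 3 nM 6-alpha-fluorotestosterone and 1.5 nM norgestrel present. Readout is RT-PCR of reporter transcripts resolved by capillary electrophoresis, gain-of-signal versus DMSO.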

The subject of assay [17] is zebrafish Androgen Receptor (AR), gene 100005148. The assay is described as follows: ATG_zfAR_XSP2: Attagene TRANS-FACTORIAL Multi-Species (XSP2) HepG2 Assay for zebrafish Androgen Receptor (AR) (AID 2283825).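 Note: hits raise reporter mRNA above DMSO so AC50 reflects agonist-type gain.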 In a few lines:
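Zebrafish AR–GAL4 chimera transiently expressed with GAL4-UAS reporter in HepG2 cells, co-stimulated with 3 nM 6-alpha-fluorotestosterone and 1.5 nM norgestrel; 24 h dosing, reporter mRNA read by RT-PCR/capillary electrophoresis versus DMSO.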

Assay [18] can be described thus: ATG_M_32_XSP2: Attagene TRANS-FACTORIAL Multi-Species (XSP2) HepG2 Assay for M19 Transcription Factor (Internal Marker) (AID 2283826). The method in brief: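 Read-out: reporter mRNA quantified by RT-PCR, FAM labeling, HpaI digestion and capillary electrophoresis, 24 h after dosing transfected HepG2 cells. Medium carried 3 nM 6-alpha-fluorotestosterone plus 1.5 nM norgestrel; gain of signal fitted against DMSO.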

The structures appear in SMILES notation. Several values for one entry are separate records, joined by “and”; a condition that tells them apart may be missing. Equal entries are not always repeated. Inconclusive results are not listed. A structure can be active in one record and inactive in another. Activity calls are given as the source filed them. Rule for the calls, unless noted: active = hit-call score of the fitted dose curve at least 0.9, where 1 is the maximum; inconclusive = response in the unintended direction; inactive = score below 0.9.

zebrafish Thyroid Hormone Receptor beta (TRb), thrb (gene 30607), sequence (Q9PVE4 whole entry, looked up, the tested form may be a part): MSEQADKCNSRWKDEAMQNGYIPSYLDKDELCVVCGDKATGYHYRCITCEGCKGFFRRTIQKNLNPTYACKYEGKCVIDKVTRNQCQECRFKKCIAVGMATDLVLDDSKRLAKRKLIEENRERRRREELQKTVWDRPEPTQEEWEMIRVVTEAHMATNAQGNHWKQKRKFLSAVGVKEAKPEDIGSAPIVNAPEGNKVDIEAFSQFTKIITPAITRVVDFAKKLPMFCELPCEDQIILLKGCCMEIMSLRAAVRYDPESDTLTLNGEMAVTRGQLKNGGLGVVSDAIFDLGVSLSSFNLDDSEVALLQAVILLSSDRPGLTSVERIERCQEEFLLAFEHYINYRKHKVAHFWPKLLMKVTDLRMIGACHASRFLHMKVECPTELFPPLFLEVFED
Estrogen receptor (Homo sapiens), sequence (P03372 whole entry, looked up, the tested form may be a part): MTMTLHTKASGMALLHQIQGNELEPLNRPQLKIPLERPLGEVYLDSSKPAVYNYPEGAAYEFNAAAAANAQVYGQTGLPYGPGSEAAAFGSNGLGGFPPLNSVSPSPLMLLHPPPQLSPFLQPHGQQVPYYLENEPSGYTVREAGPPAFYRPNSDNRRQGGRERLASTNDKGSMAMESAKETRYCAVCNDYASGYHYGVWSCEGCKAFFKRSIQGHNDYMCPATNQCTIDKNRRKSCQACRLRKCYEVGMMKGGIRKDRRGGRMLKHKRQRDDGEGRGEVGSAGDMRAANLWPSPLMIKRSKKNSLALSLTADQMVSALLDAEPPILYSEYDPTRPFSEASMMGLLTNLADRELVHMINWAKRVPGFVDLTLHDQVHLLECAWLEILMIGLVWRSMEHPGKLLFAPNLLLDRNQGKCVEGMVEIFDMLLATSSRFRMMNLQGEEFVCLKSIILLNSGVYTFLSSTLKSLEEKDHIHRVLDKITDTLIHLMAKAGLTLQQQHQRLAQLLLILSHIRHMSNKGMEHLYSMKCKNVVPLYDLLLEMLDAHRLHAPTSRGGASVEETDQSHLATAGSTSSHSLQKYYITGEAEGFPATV
zebrafish Estrogen Receptor (ER1), esr1 (gene 259252), sequence (P57717 whole entry, looked up, the tested form may be a part): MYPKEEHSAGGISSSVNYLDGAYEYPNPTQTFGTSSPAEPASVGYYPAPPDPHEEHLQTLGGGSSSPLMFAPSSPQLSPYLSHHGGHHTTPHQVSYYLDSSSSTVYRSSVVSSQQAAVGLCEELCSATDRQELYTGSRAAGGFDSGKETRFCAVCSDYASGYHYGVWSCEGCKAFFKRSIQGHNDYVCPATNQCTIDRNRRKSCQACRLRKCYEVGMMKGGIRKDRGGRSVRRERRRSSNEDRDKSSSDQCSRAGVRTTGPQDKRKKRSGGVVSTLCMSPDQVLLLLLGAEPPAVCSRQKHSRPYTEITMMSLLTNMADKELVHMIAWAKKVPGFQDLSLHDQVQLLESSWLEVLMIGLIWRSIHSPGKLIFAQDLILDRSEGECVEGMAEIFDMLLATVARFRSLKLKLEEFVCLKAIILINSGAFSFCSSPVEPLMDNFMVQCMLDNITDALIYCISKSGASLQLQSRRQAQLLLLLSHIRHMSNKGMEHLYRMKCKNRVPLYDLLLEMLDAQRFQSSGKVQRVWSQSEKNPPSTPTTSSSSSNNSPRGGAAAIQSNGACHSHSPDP
mouse Peroxisome Proliferator-activated Receptor gamma (PPARg), Pparg (gene 19016), sequence (P37238 whole entry, looked up, the tested form may be a part): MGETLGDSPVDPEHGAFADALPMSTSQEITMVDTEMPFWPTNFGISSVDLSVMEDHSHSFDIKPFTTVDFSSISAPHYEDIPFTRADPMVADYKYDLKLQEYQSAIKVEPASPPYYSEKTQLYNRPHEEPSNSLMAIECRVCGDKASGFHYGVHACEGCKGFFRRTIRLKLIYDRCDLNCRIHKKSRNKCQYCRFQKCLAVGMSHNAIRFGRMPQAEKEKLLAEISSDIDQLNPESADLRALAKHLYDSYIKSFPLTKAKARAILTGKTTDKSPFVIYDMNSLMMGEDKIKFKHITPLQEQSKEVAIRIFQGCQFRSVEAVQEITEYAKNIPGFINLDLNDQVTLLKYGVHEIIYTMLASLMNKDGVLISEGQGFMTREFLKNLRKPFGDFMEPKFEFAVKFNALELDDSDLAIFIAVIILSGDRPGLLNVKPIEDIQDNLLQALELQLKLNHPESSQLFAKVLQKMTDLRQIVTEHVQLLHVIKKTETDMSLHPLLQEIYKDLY
Peroxisome proliferator-activated receptor gamma (Homo sapiens), sequence (P37231 whole entry, looked up, the tested form may be a part): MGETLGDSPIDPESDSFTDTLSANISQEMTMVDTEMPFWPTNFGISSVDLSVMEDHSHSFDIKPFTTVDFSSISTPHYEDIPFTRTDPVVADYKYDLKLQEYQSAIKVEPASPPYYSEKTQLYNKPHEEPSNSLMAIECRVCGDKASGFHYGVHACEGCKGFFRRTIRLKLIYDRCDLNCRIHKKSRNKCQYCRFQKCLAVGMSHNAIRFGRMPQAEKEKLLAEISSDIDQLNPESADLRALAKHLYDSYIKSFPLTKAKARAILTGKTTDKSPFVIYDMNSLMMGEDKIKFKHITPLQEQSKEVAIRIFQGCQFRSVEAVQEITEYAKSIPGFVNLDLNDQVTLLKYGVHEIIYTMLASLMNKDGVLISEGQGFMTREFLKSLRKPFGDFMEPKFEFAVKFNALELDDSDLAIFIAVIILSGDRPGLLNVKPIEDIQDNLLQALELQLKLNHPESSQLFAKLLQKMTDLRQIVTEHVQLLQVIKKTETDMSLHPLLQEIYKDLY
chicken Estrogen Receptor (ERa), ESR1 (gene 396099), sequence (P06212 whole entry, looked up, the tested form may be a part): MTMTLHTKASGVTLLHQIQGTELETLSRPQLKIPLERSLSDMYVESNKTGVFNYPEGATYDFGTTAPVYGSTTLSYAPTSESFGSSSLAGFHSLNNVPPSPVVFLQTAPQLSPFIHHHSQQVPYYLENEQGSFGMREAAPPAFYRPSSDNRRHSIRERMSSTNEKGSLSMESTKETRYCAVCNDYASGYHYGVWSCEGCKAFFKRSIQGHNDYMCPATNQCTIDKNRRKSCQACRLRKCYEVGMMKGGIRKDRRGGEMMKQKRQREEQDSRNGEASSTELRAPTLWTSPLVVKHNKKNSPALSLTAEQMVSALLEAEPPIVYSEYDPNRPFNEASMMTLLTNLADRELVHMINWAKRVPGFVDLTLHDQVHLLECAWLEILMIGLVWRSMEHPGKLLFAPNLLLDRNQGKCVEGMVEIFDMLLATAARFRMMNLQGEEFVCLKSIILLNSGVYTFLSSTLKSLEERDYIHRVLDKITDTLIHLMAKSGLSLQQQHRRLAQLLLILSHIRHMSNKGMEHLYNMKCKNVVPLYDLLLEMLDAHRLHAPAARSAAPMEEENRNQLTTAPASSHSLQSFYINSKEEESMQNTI
Nuclear receptor subfamily 1 group I member 2 (Mus musculus), sequence (O54915 whole entry, looked up, the tested form may be a part): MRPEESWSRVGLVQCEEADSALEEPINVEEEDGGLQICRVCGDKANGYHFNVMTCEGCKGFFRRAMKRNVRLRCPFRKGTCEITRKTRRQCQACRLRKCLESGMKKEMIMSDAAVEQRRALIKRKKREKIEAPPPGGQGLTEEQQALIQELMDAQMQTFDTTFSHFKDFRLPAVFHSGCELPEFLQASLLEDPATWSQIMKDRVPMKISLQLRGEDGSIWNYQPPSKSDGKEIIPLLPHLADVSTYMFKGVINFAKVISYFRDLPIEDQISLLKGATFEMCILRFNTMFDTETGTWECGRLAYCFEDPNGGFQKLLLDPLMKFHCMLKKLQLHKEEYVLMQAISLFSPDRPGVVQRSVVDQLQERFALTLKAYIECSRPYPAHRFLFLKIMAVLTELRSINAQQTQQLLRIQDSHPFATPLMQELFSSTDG

The AC50 is the midpoint of the concentration-response curve, whichever way the signal moves. `N#Cc1c[nH]cc1-c1cccc2c1OC(F)(F)O2`: the AC50 in assay [1] is 25.9 µM (active); in assay [2] it was 1.68 µM (active) and 2.04 µM (active); in [3], 25.8 µM (active) and 2.71 µM (active); in [4] it was 4.14 µM (active); in assay [5] it was 23.2 µM (active) and 17.5 µM (active); in assay [6], 1.51 µM (active). In addition, the AC50 is 1.22 µM (active) and 859 nM (active) in assay [7]; 14 µM (active) and 21.7 µM (active) in assay [8]; 27.2 µM (active) in assay [9]; 6.52 µM (active) and 6.26 µM (active) in assay [10]; 27 µM (active) in [11]; 100 µM (active) in [15]. Further, the compound was called inactive in [4], in assay [11], in [12], in assay [13], in [14] and in [15].
Consider `CC(C)NC(=O)N1CC(=O)N(c2cc(Cl)cc(Cl)c2)C1=O`, for which the result in assay [1], in [2], in assay [3], in [4], in assay [16] and in assay [5] was inactive. Moreover, the call in assay [17], in [18], in assay [7], in assay [11], in assay [12] and in [13] was inactive. Moreover, the outcome in assay [14] and in assay [15] was inactive. For the same compound, the concentration at half-maximal activity (AC50) was 6.97 µM (active) in assay [6], 33.2 µM (active) in assay [8], 40.6 µM (active) in assay [9] and 6.7 µM (active) in assay [10].
Take `COP(=S)(OC)SCn1nnc2ccccc2c1=O`: the compound was classed as inactive in assay [1], in assay [2], in assay [3], in assay [5], in assay [6] and in assay [7]. Besides, the call in assay [10], in assay [12], in [13], in assay [14] and in assay [15] was inactive. For the same compound, the AC50 is 21.7 µM (active) in assay [2]; 29.1 µM (active) and 5.67 µM (active) in assay [4]; 132 µM (active) in assay [5]; 24.7 µM (active) in [6]; 93.7 µM (active) and 23.2 µM (active) in [8]; 51.6 µM (active) and 32.6 µM (active) in assay [9].
In the case of `COP(=S)(OC)Oc1ccc([N+](=O)[O-])c(C)c1`, the compound was classed as inactive in assay [1], in assay [11], in assay [12], in assay [13], in assay [14] and in [15]. For the same compound, the AC50 is 38.3 µM (active) in assay [2]; 44.9 µM (active) in [3]; 50.4 µM (active) in assay [4]; 54.5 µM (active) in assay [5]; 32.5 µM (active) in assay [6]; 85.1 µM (active) in assay [7]. Besides, the AC50 in assay [8] is 55.8 µM (active); in [9], 31.3 µM (active); in assay [10], 4.6 µM (active).
For the compound `CC1(C)CCC(=Cc2ccc(Cl)cc2)C1(O)Cn1cncn1` (centres undefined), the call in [1], in assay [3], in [4], in [16], in assay [18] and in [8] was inactive. The outcome in assay [9], in assay [11], in assay [12], in [13] and in assay [15] was inactive. The half-maximal activity concentration (AC50) in [2] was 27.6 µM (active); in assay [5], 115 µM (active); in assay [6], 13.4 µM (active); in assay [7] it was 63 µM (active); in assay [10] it was 6.24 µM (active).

Source of the values: PubChem BioAssay (EPA / NIEHS).
